Rows were chosen to be rich in hits. Some 4.7% of all compounds tested hit in one or more screens of this group.
D1 antag – antagonists of human D1 dopamine receptor. 3.2% of 360,000 active. activity change, negative = inhibition, % at 10 µM. P21728. HEK293 TREx D1 cells, calcium flux, dopamine EC80; stronger effect = lower value. AID 504652; in the data active = activity change below about -30%; also: % is scaled to controls: 0 for no effect and ±100 for the full control effect
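Allosteric or orthosteric antagonism assessed as attenuation of the calcium response to EC80 dopamine, added 180 s after compound, in induced HEK293 Trex D1 cells loaded with no-wash calcium dye.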
TRHR agonist – TRH receptor (human) agonism; P34981; activation, % at 2 µM; TRHR cells, calcium flux fluo-8, FDSS agonist mode; 0.18% of 360,000 active; also: 0% is about no effect
Target sequence (P34981 whole entry, looked up): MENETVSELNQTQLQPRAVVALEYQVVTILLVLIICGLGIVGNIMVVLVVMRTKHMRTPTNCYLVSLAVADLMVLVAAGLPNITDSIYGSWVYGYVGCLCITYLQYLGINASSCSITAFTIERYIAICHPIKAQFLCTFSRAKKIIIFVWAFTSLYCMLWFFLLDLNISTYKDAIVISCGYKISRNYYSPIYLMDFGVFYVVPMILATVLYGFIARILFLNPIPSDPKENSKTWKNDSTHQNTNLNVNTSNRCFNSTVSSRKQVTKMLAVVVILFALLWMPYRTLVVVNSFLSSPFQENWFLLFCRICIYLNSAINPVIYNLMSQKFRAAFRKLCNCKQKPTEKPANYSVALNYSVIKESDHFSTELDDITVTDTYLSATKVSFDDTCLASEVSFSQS
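TRHR-expressing cells, plated overnight in medium with 10% serum, were loaded with fluo-8 calcium dye at room temperature. After a 10 s baseline, library compound was pin-added and calcium release was recorded kinetically (ex 480/em 530) as agonist response.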
D1 agonist – human D1 receptor agonism; P21728; HEK293 T-REx D1 cells, calcium flux, agonist mode; activation, % at 2 µM; 1% of 360,000 active; AID 504660; also: 0% is about no effect
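Agonism was scored from calcium flux recorded over 180 s (1 read/s) after pintool compound addition, following a 10-cycle baseline. Cells were inducible force-coupled HEK293 TREx D1, plated overnight at 30 C and loaded with no-wash calcium dye.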
TRHR PAM – TRH receptor (human) allosteric enhancement; P34981; TRHR cells, fluo-8 calcium fluorescence, EC20 TRH enhancement; enhancement, % at 2 µM; 0.66% of 360,000 active; in the data active = enhancement above about 30%; also: 0% is about no effect
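TRHR-expressing cells loaded with fluo-8 calcium dye were read kinetically (ex 480/em 530) during compound addition, then stimulated with an EC20 of TRH (10 nM final). Enhancement of the Gq-mediated intracellular calcium response was scored.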
D1 potentiator – enhances dopamine response at the human D1 receptor; AID 504651; P21728; HEK293 TREx D1 cells, calcium flux, dopamine EC20 potentiation; 0.036% of 360,000 active; potentiation, % at 10 µM; in the data active = potentiation above about 30%; also: 0% is about no effect
Numbers without * were called inactive; . = no result given. Rule as the data show it, unless noted: active = activation above about 30%; inactive = the rest.

SMILES	D1 antag	TRHR agonist	D1 agonist	TRHR PAM	D1 potentiator
CC(C)(C)c1ccc(-n2ncc3c2CCCC3NC(=O)CN2CCOC2=O)cc1 (stereo unspecified)	-42*	0	7	-6	-7
CC(NC(=O)[C@H](Cc1c[nH]c2ccccc12)NC(=O)[C@@H]1Cc2ccccc2CN1)c1ccccc1 (stereo partly specified)	-5	0	8	30*	5
Cc1ccc(C)c(CSc2nnc3[nH]c(=O)cc(C)n23)c1	.	0	-2	1	-3
COc1ccccc1N1CCN(CC(=O)c2ccc3ccn(C(C)=O)c3c2)CC1	-76*	-1	1	17	.
CCN1CCN(CCNC(=O)c2ccc(/C=C3/Sc4ccccc4N(Cc4ccccc4C)C3=O)cc2)CC1	-21	8	40*	18	-14
COC(=O)CCNC(=O)N1CCN(c2nnc(C)c3c(C)n(-c4ccc(Cl)cc4)nc23)CC1	1	0	1	3	-6
Cc1cc(/C=C2\C(=N)N3N=C(c4ccco4)SC3=NC2=O)c(C)n1Cc1ccccc1	-39*	6	38*	-14	3
COc1ccc2cc(-c3[nH]ncc3CN3CCCN(c4ccccc4)CC3)ccc2c1	32	0	1	31*	7
CC1CC(C)CN(S(=O)(=O)N2CCC(C(=O)NCCc3ccccc3)CC2)C1 (stereo unspecified)	-11	0	5	-2	-4
O=C(Nc1ccccc1)c1ccccc1NS(=O)(=O)c1ccc(Cl)s1	-35*	6	30	-3	-8
Cn1c(=O)n(CC(=O)NCC2CCCO2)c(=O)c2c3c(sc21)COC(C)(C)C3 (stereo unspecified)	-30*	0	1	-5	-1
CCCCOc1c(Br)cc(CNCCCN2CCOCC2)cc1OC	5	0	10	-6	0
CC1(C)CC(NC(=O)c2sc3cc(Cl)ccc3c2Cl)CC(C)(C)N1	-37*	1	8	9	-10
COc1cccc(CNC(=O)CCNS(=O)(=O)c2cccc3nonc23)c1	-8	14	-4	-3	-6
COc1cccc(CNc2sc3c(c2C(=O)Nc2ccc(OC)cc2OC)CCC3)c1	4	0	1	-3	3
O=C(NCc1cccc(Cl)c1)C(=O)Nc1ccc2nc3n(c(=O)c2c1)CCCCC3	5	-2	4	5	-4
Cc1ccc(Nc2nc(C)nc(N)c2S(=O)(=O)c2ccccc2)cc1	1	-1	1	-2	-3
Cc1ccc(C2C(C(=O)c3cccs3)=C(O)C(=O)N2c2nnc(C)s2)cc1 (stereo unspecified)	-21	56*	141*	1	-2
CCN1CCN(Cc2c(O)ccc3oc(C)c(C(=O)Nc4cccc(C(F)(F)F)c4)c23)CC1	-23	4	50*	0	0
COC(=O)C1CCN(c2nc3ccccc3nc2C(C#N)C(=O)OCC(C)C)CC1 (stereo unspecified)	9	4	5	-6	-10
O=C(CCc1ccc(S(=O)(=O)N2CCOCC2)cc1)OCc1nc2ccccc2s1	-9	-1	33*	-9	2
CCOC(=O)c1ccc(CN(Cc2ccc(Br)cc2)S(=O)(=O)c2cccc(Cl)c2C)cc1	-18	3	20	2	-1
Cn1cccc2[nH]c(=O)nc1-2	0	1	3	12	2
O=C(COC(=O)Cc1c(Cl)cccc1Cl)NCCC1=CCCCC1	-3	0	35*	-5	-1
O=C(Cc1cccc2ccccc12)NNC(=O)c1ccc(Br)o1	-11	-1	5	-5	-7
CCOc1ccc(CNC(=O)CCCn2c(=O)c3cccn3c3cccnc32)cc1	-2	0	2	-1	-5
OCC1(CCc2ccccc2)CCN(Cc2cc(F)ccc2-n2cccn2)CC1	-32*	0	1	-8	-6
Cc1ccc(S(=O)(=O)N2CCN(C(=O)c3ccc(OCc4c(C)noc4C)cc3)CC2)cc1	-1	0	2	1	-5
COc1cc(F)ccc1CN1CCC(C(=O)Nc2ccc(Oc3ccccc3)nc2)CC1	-7	1	47*	3	-3
Cc1nc(Cl)c2c(n1)NC1=C(O2)C(=O)CCC1	-11	13	38*	3	-8

Compound activity deposited in PubChem BioAssay by National Center for Advancing Translational Sciences (NCATS).
